# Assay outcomes: PubChem BioAssay, several laboratories
# Rows were chosen to be rich in hits. Some 12% of all compounds tested hit in one or more screens of this group.
# WT yeast gro inh: growth inhibition of WT yeast, mitochondrial fusion screen; 190,000 compounds, 2.1% hits; mitochondrial fusion phenotypic screen, WT strain; inhibition, % at 10 µM; in the data active = inhibition above about 58%; tested in S. cerevisiae
# ROMK mod: modulates human ROMK potassium channel activity; 130,000 compounds, 2% hits; Tet-inducible ROMK, thallium flux fluorescence; actives lie on both sides; P48048; B-score at 10 µM;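 active = signal ratio slope over the read window, or its plate-corrected B-score, at least 3 SD from the plate mean, either direction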;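 note: B-score of the F/F0 ratio slope over 7 to 12 s after thallium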
# Target sequence (P48048 whole entry, looked up): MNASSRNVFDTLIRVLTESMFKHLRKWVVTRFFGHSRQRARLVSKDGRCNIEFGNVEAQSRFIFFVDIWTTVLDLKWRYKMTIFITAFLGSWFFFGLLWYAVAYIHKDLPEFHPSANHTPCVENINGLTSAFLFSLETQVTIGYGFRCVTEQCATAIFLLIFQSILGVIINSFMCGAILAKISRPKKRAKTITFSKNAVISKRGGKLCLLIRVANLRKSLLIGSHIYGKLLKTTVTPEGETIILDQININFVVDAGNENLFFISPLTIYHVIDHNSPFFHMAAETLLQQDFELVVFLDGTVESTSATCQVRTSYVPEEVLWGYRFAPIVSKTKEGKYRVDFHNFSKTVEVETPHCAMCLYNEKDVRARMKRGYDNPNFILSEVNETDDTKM
# KCC2 mod: KCC2 (human) Cl- transport modulation. AID 1456. 190,000 compounds, 2.2% hits. Q9H2X9. B-score of Tl+ flux slope (higher = more flux/activation; lower = inhibition) at 10 µM. KCC2 cells, thallium flux FluoZin-2 fluorescence;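 active = thallium flux slope and its plate-corrected score both differing from the plate sample mean at a set confidence after two filtering rounds, in either direction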;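 note: slope of fluorescence scaled to starting intensity during 10 to 20 s after thallium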
# INS promoter inh: TRM-6 insulin promoter activity inhibition; TRM-6 cells (human fetal islet line), insulin promoter-eGFP reporter, imaging; reporter expression induced with tamoxifen; inhibition, % at 2 µM; 130,000 compounds, 0.9% hits; AID 1273;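 active = inhibition above the mean plus 3 SD, with well images judged a real hit on visual review, cut at about 60% in these data, passing the limit was not always enough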
# L major viab: inhibitors of Leishmania major promastigote growth; Leishmania major promastigotes, resazurin fluorescence viability; inhibition, % at 10 µM; 200,000 compounds, 9% hits; AID 1063; in the data active = inhibition above about 50%;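 note: promastigotes grown with compound for 44 hours at 28 °C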
# Ins promoter up: MIN6 insulin promoter up-regulation | MIN6 insulin promoter-GFP reporter, high-content imaging; stronger effect = higher value | z-score at 5 µM | 190,000 compounds, 0.3% hits | AID 1625;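 active = z-score above 3 at 5 µM with at least 500 cells counted in the well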
# Starred values were filed as active, the others as inactive; ? = inconclusive; · = not tested or not shown.
SMILES,WT yeast gro inh,ROMK mod,KCC2 mod,INS promoter inh,L major viab,Ins promoter up
Cc1ccc2c(Cl)c(C)c(N3CCCCC3)nc2n1,16,·,-0.42,83*,18,-0.72
COC(=O)c1sc2nc(N)c(C#N)cc2c1N,-5,0.81,0.53,22,22,-0.42
CCn1c(=N)n(CC(=O)C23CC4CC(CC(C4)C2)C3)c2ccccc21,90*,·,0.38,26,62*,0.09
CCN1CCN(CCCN(Cc2ccco2)C(=S)Nc2ccc(Cl)c(C)c2)CC1,16,0.04,-0.65,·,44,0.17
O=C(c1cc2ccccc2oc1=O)N(c1ccc(Cl)cc1)C1C=CS(=O)(=O)C1 (stereo not drawn),0,-0.93,-1.5,20,61*,?
CC1CCCC(NC(=O)CNC(=S)N(Cc2ccccc2)Cc2cccs2)C1C (stereo not drawn),65*,-0.034,0.038,-15,46,·
O=C(Oc1ccc(Br)cc1)C1CC(=O)N(c2ccc(F)cc2)C1 (stereo not drawn),14,·,0.0046,11,2,0.14
O=C(C1CCN(Cc2ccc(OCc3ccccc3)cc2)CC1)N1CCCC1,-19,·,0.094,·,-6,-0.34
C[C@]1(C(=O)NCCCNc2ncc(C(F)(F)F)cc2Cl)C=C[C@@H](Cc2ccccc2)N1C(=O)c1ccccc1,75*,-1.5,-0.68,-5,17,-1.6
CN(C)S(=O)(=O)c1cccc(-c2nn(-c3ccccc3)cc2/C=C(\C#N)c2nc3ccccc3[nH]2)c1,20,0.94,-0.47,-407,50,-0.86
O=C(c1ccccc1Sc1ccc([N+](=O)[O-])cc1Cl)N1CCOCC1,4,0.017,-1.5,-10,18,-0.21
CC(C)(C)NCCOCCOc1ccc(Cl)cc1C(C)(C)C,43,0.054,-0.1,·,91*,-0.15
Cc1ccc2cccc(Oc3nnnn3-c3ccccc3)c2n1,6,-0.94,·,·,8,-0.88
CCOC(=O)c1c(NC(=O)CSc2nnc(-c3ccncc3)n2Cc2ccco2)sc(C)c1C,31,-0.16,·,·,56*,0
COc1cc(NC(=O)c2ccco2)c(OC)cc1NC(=O)CCC(=O)Nc1cc(C)ccc1C,-28,0.38,0.41,·,4,-0.44
COc1ccccc1Nc1nc(-c2sc(NC(=O)c3ccccc3)nc2C)cs1,10,·,1.1,0,81*,-0.81
Cc1ccccc1N1CCN(Cc2c[nH]c3ccccc23)CC1,9,-1.5,-0.082,43,71*,-0.52
CN(C(=S)NC(=O)c1ccccc1Br)C1CCCCC1,16,·,31*,-223,-7,1.6
CCOc1ccc(NC(=O)CC2C(=O)N(C)C(=S)N2CCCc2ccccc2)cc1 (stereo not drawn),14,-0.37,-0.68,0,78*,-0.45
COC(=O)c1ccc(CNC(=O)CN(CCC(C)C)S(=O)(=O)c2ccc3c(c2)OCCO3)cc1,-6,0.14,-1.3,-11,56*,0.68
CCOC(=O)C1=C(c2ccccc2)NC(=O)N(C(C)=O)C1c1cccc([N+](=O)[O-])c1 (stereo not drawn),12,0.029,·,·,13,0.14
Cc1cc(C)c(Cc2c(C)nc3c(C(=O)NCc4ccco4)cnn3c2C)c(C)c1,63*,-0.71,-1.3,3,19,-4.9
NC(=NCCc1c[nH]c2ccccc12)NC(=O)c1ccc(Cl)cc1,15,-0.037,1.2,20,60*,0.22
CC(NC(=O)c1ccccc1)C(=O)N/N=C/c1ccc(O)cc1 (stereo not drawn),18,0.017,0.72,36,-10,0.04
Cn1c(SCC(=O)NNC(=S)Nc2ccccc2)nnc1-c1ccccc1,·,-0.65,-1.4,·,·,-0.34
SMILES,WT yeast gro inh,ROMK mod,KCC2 mod,INS promoter inh,L major viab,Ins promoter up
c1ccc(CN(Cc2ccco2)C(c2ccncc2)c2nnnn2C2CCCC2)cc1 (stereo not drawn),-7,-3.2,-1.6,·,95*,0.27
COc1cc2c(=O)n(Cc3ccccc3)c(=O)n(CC(=O)NCC3CCCO3)c2cc1OC (stereo not drawn),11,-0.2,-0.75,-19,1,0.24
CCN1CCN(c2nc3c(C)cccn3c(=O)c2/C=C(\C#N)S(=O)(=O)c2ccc(Cl)cc2)CC1,·,·,-1,·,·,-0.38
COC(=O)c1ccc2nc(C)cc(Nc3ccc(N(C)C)cc3)c2c1,11,0.31,-0.5,51,67*,-0.36
CCOc1ccc(/C(O)=C2/C(=O)C(=O)N(CCOCCO)C2c2ccccn2)cc1 (stereo not drawn),7,-0.3,·,14,-4,0.54
CCOC(=O)C1(CCOC)CCN(C(C)CCc2ccc(OC)cc2)CC1 (stereo not drawn),-13,0.059,-0.43,·,91*,-0.51
c1cncc(-c2nc(NCC3COc4ccccc4O3)c3ccccc3n2)c1 (stereo not drawn),67*,-1.6,-0.6,9,77*,-0.94
COC(=O)NCCOc1cc(C)ccc1C,1,0.43,0.17,-49,-11,0.13
CC1C/C(=N\NC(=S)NC(C)C)CC(C)(C)C1 (stereo not drawn),65*,-0.93,·,23,100*,·
O=C(CCN1CCCCCC1)c1ccccc1,6,·,0.52,-14,88*,-0.01
COc1ccc(C(=O)CSc2nnc(CN3CCCC3)n2-c2ccc(F)cc2)c(OC)c1,9,·,-1,-85,80*,0.27
COc1ccccc1N(CC(=O)NC1CCCC1)C(=O)c1oc(C(C)(C)C)cc1C,32,-0.99,·,·,62*,-0.49
O=S(=O)(c1ccc(-c2csc(-c3cccnc3)n2)cc1)N1CCOCC1,14,0.54,0.2,·,68*,-0.87
O=C(NCc1ccco1)c1ccc(N2CCCCC2)c([N+](=O)[O-])c1,8,-0.042,-1.3,-41,63*,0.52
O=C(Cn1nnc2ccccc21)c1ccccc1,24,-1.9,-0.049,-47,-2,0
Cc1ccc(Cl)cc1Nc1nc(-c2sc(NC(=O)c3ccccc3)nc2C)cs1,-8,·,-0.7,27,50*,·
Cc1cccc(NC2=C(Cl)C(=O)OC2OC(=O)c2ccco2)c1 (stereo not drawn),-20,0.5,-0.91,·,12,-0.2
Cc1ccc(C(=O)OC/C(O)=C(\C#N)c2nc3ccccc3[nH]2)cc1S(=O)(=O)N1CCOCC1,-3,·,-0.61,·,-4,0.43
Cc1cc(-c2ccc(N3CCOCC3)cc2)nc2ccccc12,3,·,-0.82,·,46,2.5
COc1ccc(NC(=O)c2cc([N+](=O)[O-])ccc2O)cc1,18,4.5*,-3.3*,·,3,·
CCCc1cc(N2CCN(C(=O)c3ccco3)CC2)n2c(nc3ccccc32)c1C#N,14,-0.1,-0.73,-41,71*,-0.38
COc1ccc(C(=S)N2CCN(C)CC2)cc1Br,-14,0.46,·,-45,92*,-0.33
Cc1c(Cl)cccc1NC(=O)CCCn1cnc([N+](=O)[O-])n1,14,0.11,0.62,-18,50,0.07
CC(=O)N(C)c1ccc(C(O)(C(F)(F)F)C(F)(F)F)cc1,9,0.36,0.5,·,99*,·
COCCNC(=O)c1onc(CCl)c1C(=O)OC,48,-0.89,0.56,·,92*,-0.52
Clc1ncccc1-c1nc2ccccc2n1Cc1ccccc1,22,-0.019,1,·,94*,-0.64
